Screening data from PubChem BioAssay.
The list is not random: actives were taken first. Their share in the collection is about 2.2%.
cardiac RTF act – cardiac RTF calcium sensitivity activators, primary screen, biochemical, IANBD-TnC fluorescence, EC20 calcium | Troponin I, cardiac muscle (Homo sapiens) + Troponin T, cardiac muscle (Homo sapiens) + … | IANBD-labeled TnC RTF fluorescence at EC20 calcium; 0% EC20 calcium, 100% full calcium | activation, % at 7.2 µM | 340,000 tested, 0.24% active;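 active means activation above the mean over all tested compounds plus 3 SD, cut at about 30% in these data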;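 further: rise in fluorescence read as greater calcium sensitivity of cardiac thin filaments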
CRFR2-BP ag – agonists of CRF-BP/CRF-R2 complex, primary screen, cell-based, HEK293, calcium dye fluorescence, uHTS | calcium dye fluorescence (FLIPR); percent of saturating CRF peptide response | CRF-binding protein / CRF receptor 2 complex (human) | activation, % at 13.2 µM | 350,000 tested, 0.46% active;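 active means activation of at least 50%, plus an integration ratio under a set limit after plate pattern correction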;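 further: plate controls were neutral control wells without compound for no effect and CRF at EC100 for full effect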
Cardiac RTF inh – cardiac RTF calcium sensitivity inhibitors, primary screen, biochemical, IANBD-TnC fluorescence, EC70 calcium; Troponin I, cardiac muscle (Homo sapiens) + Troponin T, cardiac muscle (Homo sapiens) + …; IANBD-labeled cardiac RTF, Ca2+ fluorescence; inhibition, % at 7.15 µM; 340,000 tested, 0.12% active; AID 493244, 2011;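 active means inhibition above the mean inhibition of all tested compounds plus 3 SD, cut at about 17% in these data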;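 further: assay run at fixed EC70 calcium of 1.6 mM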
CRFR2-BP antag – antagonists of CRF-BP/CRF-R2 complex, primary screen, cell-based, HEK293, calcium dye fluorescence, uHTS; inhibition, % at 11.8 µM; 350,000 tested, 0.59% active; CRF-induced calcium fluorescence; AID 588475, 2011;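 active means inhibition of the ligand-induced calcium signal above about 50% at the single tested concentration, limit read from the data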
Myeloid diff MLP – induction of myeloid progenitor differentiation, primary screen, cell-based, flow cytometry, MLPCN library. 360,000 tested, 1% active. ER-HoxA9 myeloid progenitors, lysozyme-GFP differentiation. calls only at 10 µM;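 active means normalized GFP-positive differentiation at or above the plate's own cutoff, the solvent-only control mean plus 3 SD; inconclusive means no clear call, values can overlap the other calls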;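 further: cells exposed to compound for four days before flow analysis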
* = called active by the depositor; i = inactive; ? = inconclusive; · = no result shown; + = active, no number.

SMILES	cardiac RTF act	CRFR2-BP ag	Cardiac RTF inh	CRFR2-BP antag	Myeloid diff MLP
O=C(NC1CC1)c1ccc(C2SCC(=O)N2Cc2ccccc2)cc1 (stereo not drawn)	-3	1	-3	-32	i
CCN(CC)c1ccc2cc(C(C)=O)c(=O)oc2c1	153*	361*	-186	-169	i
CC(C)(CSc1ncccn1)NS(=O)(=O)c1ccccc1	5	0	1	66*	i
CN1Cc2sc(NC(=S)NC(=O)c3ccccc3)c(C#N)c2CC1(C)C	·	93*	·	-70	·
O=C(CCSc1ccccc1)Nc1nnc(-c2cccs2)o1	0	-2	-6	22	i
COc1ccccc1NC(=S)NC(NC(=O)CC(C)C)C(Cl)(Cl)Cl (stereo not drawn)	5	-1	-1	3	i
CCNC(=O)C1CCCN(C(=O)c2cc(C)oc2C)CC1 (stereo not drawn)	·	·	·	·	i
CCc1nc2c(c(=O)c3ccccc3n2C)c(=O)n1C1CCCCCC1	0	226*	-1	-175	i
CC(=O)N1CCc2cc(S(=O)(=O)NC(CC(C)C)C(=O)N3CCCC3)ccc21 (stereo not drawn)	-6	0	0	-4	i
O=C(COC(=O)c1ccc(O)cc1)Nc1ccc2c(c1)OCCO2	30*	-1	3	1	i
O=C(NCCCNCc1ccccc1)c1ccncc1	-2	-2	3	3	i
O=C(COC(=O)c1cccc(OC(F)F)c1)Nc1cc(S(=O)(=O)N2CCCC2)ccc1Cl	·	-1	·	13	i
ON=C(CCc1ccccc1)CCc1ccccc1	-6	-3	2	42	i
Cc1ccc(S(=O)(=O)N2CCN(C(=O)c3ccccc3)CC2)cc1	-3	0	-10	9	+
COCCn1c(SCC(=O)Nc2cccc(C(=O)OC)c2)nc2ccccc2c1=O	7	-4	-6	71*	i
[NH-]c1ncnc2c1N=C[N+]2=CC=CCO	-4	2	7	3	i
Cc1cc(C)c(S(=O)(=O)N2CCN(C(=O)N3CCCCC3)CC2)c(C)c1	-4	-1	-2	-15	+
O=S(=O)(O)c1cc(O)c2cc(Nc3ccccc3)ccc2c1	-13	-2	16	-8	i
CCN(C[C@H]1N[C@@](Cc2ccccc2)(C(=O)OC)[C@H]2C(=O)N(Cc3ccccc3)C(=O)[C@@H]12)C(=O)C1CCCCC1	-6	110*	-3	-119	i
CCCc1nnc(NC(=O)CCC(=O)N2CCN(Cc3ccc(Cl)cc3)CC2)s1	-4	1	-2	-7	i
O=C1/C(=C/c2cccs2)Cc2ccccc21	2	-2	2	7	i
CN1CCc2c(sc3nc(NCCO)n(-c4cccc(Cl)c4)c(=O)c23)C1	4	-1	-10	14	i
O=C(C1CCN(S(=O)(=O)c2ccccc2)CC1)N1CCCCCC1	-4	-1	-3	-11	i
CCCN1C(=O)S/C(=C\c2ccc(N3CCOCC3)o2)C1=O	171*	29	-98	17	·
CCCS(=O)(=O)c1nc(S(=O)(=O)c2ccc(C)cc2)c(N2CCC(C)CC2)s1	-3	4	-3	2	i
SMILES	cardiac RTF act	CRFR2-BP ag	Cardiac RTF inh	CRFR2-BP antag	Myeloid diff MLP
CCOc1ccc(N2CC(C(=O)N3CCN(C(=O)c4ccco4)CC3)CC2=O)cc1 (stereo not drawn)	-1	0	-27	39	i
COc1ccc(OC)c(S(=O)(=O)Nc2ccc3c(c2)N(C(C)=O)CCC3)c1	3	-2	-12	-6	i
O=C(O)c1ccccc1-c1ccc(/C=C/c2cc(C(F)(F)F)[nH]c(=O)n2)o1	727*	170*	i	-79	i
Cc1ccc(Nc2nnc(SCC(=O)NCCN3C(=O)CSC3=O)s2)cc1	3	-2	0	9	i
CCCCc1ccc(-c2csc(/C(C#N)=C/c3ccco3)n2)cc1	-2	1	-14	-43	+
C/C=C(\C)C(=O)OC1[C@H](OC(C)=O)C2(CO)C(CC1(C)C)C1=CCC3C4(C)CCC(O[C@@H]5O[C@H](C(=O)O)[C@@H](O[C@@H]6O[C@H](CO)[C@@H](O)[C@H](O)[C@H]6O)[C@H](O)[C@H]5O[C@H]5O[C@H](CO)[C@@H](O)[C@H](O)[C@H]5O)[C@](C)(CO)C4CCC3(C)[C@]1(C)C[C@H]2O (stereo partly drawn)	0	159*	-4	-65	i
COc1cc(C(=O)NCC(=O)Nc2ccc(F)c(F)c2)ccc1OCC(=O)N1CCOCC1	7	-1	-25	-6	i
O=C(NCCCn1ccnc1)c1ccc2nccnc2c1	-1	2	-8	0	+
COc1ccc(CNCCNC(=O)c2nonc2N)cc1OC	7	5	-5	-5	+
CCn1cc(C(=O)N2CCN(c3cccc(C)c3C)CC2)c(=O)c2ccc(C)nc21	2	0	4	15	i
CC1(C)C(=O)OC(c2cccn2-c2ccc([N+](=O)[O-])cc2)C2(CCCCC2)C1=O (stereo not drawn)	-1	263*	-14	-336	i
CCCCCC1=CCC/C1=N\NC(=O)c1ccc2c(c1)OCO2	7	-4	-2	-14	i
COc1ccc2[nH]cc(CCNC(=S)NC3CCCC3)c2c1	8	-1	-7	51*	i
O=C(OCCOc1ccccc1F)c1cccc(S(=O)(=O)N2CCOCC2)c1	6	0	-5	8	+
COc1ccc(CCCC(=O)NC2CCCCC2)cc1	-4	0	2	33	i
N/C(CN1CCCCC1)=N\S(=O)(=O)c1cc(Cl)cc(Cl)c1	12	-2	-8	113*	i
O=C(NC1CCCCC1)NS(=O)(=O)c1ccc2c(c1)CCC2	-1	-8	0	63*	i
CC(C)CN(C(=O)COC(=O)CCCc1c[nH]c2ccccc12)c1c(N)n(Cc2ccccc2)c(=O)[nH]c1=O	-4	0	-13	-12	i
CS(=O)(=O)c1ccc2c(c1)sc1nc(=O)c(/C=C3/C=CC(=O)C(O)=C3)c(N)n12	4	28	-14	-29	i
CN(C)c1ncnc2c1NC1=C(S2)C(=NCCCC(=O)O)CC(C)(C)C1	14	4	-19	52*	i
Cc1c(CC(=O)NCC(=O)O)c(=O)oc2cc3c(cc12)CCC(C)(C)O3	-7	1	2	1	i
Cc1ccccc1OCC(=O)Nc1c2c(nn1C(C)(C)C)CS(=O)(=O)C2	-3	2	-1	-8	+
COc1ccc(Cl)cc1NC(=O)C/C(C)=N/NC(=O)c1ccccc1[N+](=O)[O-]	-1	-2	0	-6	i
CN1CCc2nc(SCC(=O)Nc3cccc(F)c3)c(C#N)c(-c3cccs3)c2C1	-5	-2	-18	7	i
